Where two headings read alike, the source gives them in different places.
Tests used:
SIK2 = details: read-out: apparent Kd, n = 1
STK3 = details: read-out: apparent Kd, n = 1

Substance: Lestaurtinib
- potency estimated from few doses (SIK2; compound concentrations:100 nM and 1000 nM (sheet 'Lestaurtinib' of Supplementary Table 1),run:Lestaurtinib_02748_R1,Plate:MR024): 48.8 nM
- potency estimated from few doses (SIK2; compound concentrations:100 nM and 1000 nM (sheet 'Lestaurtinib' of Supplementary Table 1),run:Lestaurtinib_02748_R2,Plate:MR024): 56.4 nM
- potency estimated from few doses (SIK2; compound concentrations:100 nM and 1000 nM (sheet 'Lestaurtinib' of Supplementary Table 1),run:Lestaurtinib_02748_R3,Plate:MR024): 51.6 nM
- potency estimated from few doses (SIK2; compound concentrations:100 nM and 1000 nM (sheet 'Lestaurtinib' of Supplementary Table 1),run:Lestaurtinib_02752_R2,Plate:MR025): 56 nM
- potency estimated from few doses (SIK2; compound concentrations:100 nM and 1000 nM (sheet 'Lestaurtinib' of Supplementary Table 1),run:Lestaurtinib_02752_R3,Plate:MR025): 56 nM
- potency estimated from few doses (SIK2; compound concentrations:100 nM and 1000 nM (sheet 'Lestaurtinib' of Supplementary Table 1),run:Lestaurtinib_02765_R1,Plate:MR026): 49.7 nM
- potency estimated from few doses (SIK2; compound concentrations:100 nM and 1000 nM (sheet 'Lestaurtinib' of Supplementary Table 1),run:Lestaurtinib_02765_R2,Plate:MR026): 91.3 nM
- potency estimated from few doses (SIK2; compound concentrations:100 nM and 1000 nM (sheet 'Lestaurtinib' of Supplementary Table 1),run:Lestaurtinib_02766_R1,Plate:MR027): 43.3 nM
- potency estimated from few doses (SIK2; compound concentrations:100 nM and 1000 nM (sheet 'Lestaurtinib' of Supplementary Table 1),run:Lestaurtinib_02766_R2,Plate:MR027): 26.9 nM
- potency estimated from few doses (SIK2; compound concentrations:100 nM and 1000 nM (sheet 'Lestaurtinib' of Supplementary Table 1),run:Lestaurtinib_02768_R2,Plate:MR028): 45.1 nM
- potency estimated from few doses (SIK2; compound concentrations:100 nM and 1000 nM (sheet 'Lestaurtinib' of Supplementary Table 1),run:Lestaurtinib_02768_R3,Plate:MR028): 47.4 nM
- potency estimated from few doses (SIK2; compound concentrations:100 nM and 1000 nM (sheet 'Lestaurtinib' of Supplementary Table 1),run:Lestaurtinib_02795_R1,Plate:MR022): 59.7 nM
- potency estimated from few doses (SIK2; compound concentrations:100 nM and 1000 nM (sheet 'Lestaurtinib' of Supplementary Table 1),run:Lestaurtinib_02795_R2,Plate:MR022): 62.3 nM
- potency estimated from few doses (SIK2; compound concentrations:100 nM and 1000 nM (sheet 'Lestaurtinib' of Supplementary Table 1),run:Lestaurtinib_02795_R3,Plate:MR022): 165 nM
- potency estimated from few doses (SIK2; compound concentrations:100 nM and 1000 nM (sheet 'Lestaurtinib' of Supplementary Table 1),run:Lestaurtinib_02802_R1,Plate:MR029): 49.8 nM
- potency estimated from few doses (SIK2; compound concentrations:100 nM and 1000 nM (sheet 'Lestaurtinib' of Supplementary Table 1),run:Lestaurtinib_02802_R2,Plate:MR029): 52.5 nM
- potency estimated from few doses (SIK2; compound concentrations:100 nM and 1000 nM (sheet 'Lestaurtinib' of Supplementary Table 1),run:Lestaurtinib_02802_R3,Plate:MR029): 25.3 nM
- potency estimated from few doses (SIK2; compound concentrations:100 nM and 1000 nM (sheet 'Lestaurtinib' of Supplementary Table 1),run:Lestaurtinib_02896_R2,Plate:MR030): 44.8 nM
- potency estimated from few doses (SIK2; compound concentrations:100 nM and 1000 nM (sheet 'Lestaurtinib' of Supplementary Table 1),run:Lestaurtinib_03172_R1,Plate:MR031): 46.2 nM
- potency estimated from few doses (SIK2; compound concentrations:100 nM and 1000 nM (sheet 'Lestaurtinib' of Supplementary Table 1),run:Lestaurtinib_03172_R2,Plate:MR031): 51.4 nM
- potency estimated from few doses (SIK2; compound concentrations:100 nM and 1000 nM (sheet 'Lestaurtinib' of Supplementary Table 1),run:Lestaurtinib_03172_R3,Plate:MR031): 49.5 nM
- potency estimated from few doses (SIK2; compound concentrations:100 nM and 1000 nM (sheet 'Lestaurtinib' of Supplementary Table 1),run:Lestaurtinib_03252_R2,Plate:MR032): 34.3 nM
- potency estimated from few doses (SIK2; compound concentrations:100 nM and 1000 nM (sheet 'Lestaurtinib' of Supplementary Table 1),run:Lestaurtinib_03260_R1,Plate:MR033): 77.2 nM
- potency estimated from few doses (SIK2; compound concentrations:100 nM and 1000 nM (sheet 'Lestaurtinib' of Supplementary Table 1),run:Lestaurtinib_03260_R3,Plate:MR033): 54.9 nM
- potency estimated from few doses (STK3; compound concentrations:100 nM and 1000 nM (sheet 'Lestaurtinib' of Supplementary Table 1),run:Lestaurtinib_02339_R1,Plate:MR001): 36.6 nM
- potency estimated from few doses (STK3; compound concentrations:100 nM and 1000 nM (sheet 'Lestaurtinib' of Supplementary Table 1),run:Lestaurtinib_02339_R2,Plate:MR001): 36.6 nM
- potency estimated from few doses (STK3; compound concentrations:100 nM and 1000 nM (sheet 'Lestaurtinib' of Supplementary Table 1),run:Lestaurtinib_02364_R1,Plate:MR002): 36.5 nM
- potency estimated from few doses (STK3; compound concentrations:100 nM and 1000 nM (sheet 'Lestaurtinib' of Supplementary Table 1),run:Lestaurtinib_02364_R3,Plate:MR002): 51.5 nM
- potency estimated from few doses (STK3; compound concentrations:100 nM and 1000 nM (sheet 'Lestaurtinib' of Supplementary Table 1),run:Lestaurtinib_02367_R1,Plate:MR003): 39.1 nM
- potency estimated from few doses (STK3; compound concentrations:100 nM and 1000 nM (sheet 'Lestaurtinib' of Supplementary Table 1),run:Lestaurtinib_02367_R2,Plate:MR003): 37.3 nM
- potency estimated from few doses (STK3; compound concentrations:100 nM and 1000 nM (sheet 'Lestaurtinib' of Supplementary Table 1),run:Lestaurtinib_02367_R3,Plate:MR003): 42.9 nM
- potency estimated from few doses (STK3; compound concentrations:100 nM and 1000 nM (sheet 'Lestaurtinib' of Supplementary Table 1),run:Lestaurtinib_02381_R1,Plate:MR004): 32.9 nM
- potency estimated from few doses (STK3; compound concentrations:100 nM and 1000 nM (sheet 'Lestaurtinib' of Supplementary Table 1),run:Lestaurtinib_02381_R2,Plate:MR004): 38.2 nM
- potency estimated from few doses (STK3; compound concentrations:100 nM and 1000 nM (sheet 'Lestaurtinib' of Supplementary Table 1),run:Lestaurtinib_02407_R1,Plate:MR005): 40 nM
- potency estimated from few doses (STK3; compound concentrations:100 nM and 1000 nM (sheet 'Lestaurtinib' of Supplementary Table 1),run:Lestaurtinib_02407_R2,Plate:MR005): 29.8 nM
- potency estimated from few doses (STK3; compound concentrations:100 nM and 1000 nM (sheet 'Lestaurtinib' of Supplementary Table 1),run:Lestaurtinib_02407_R3,Plate:MR005): 30.1 nM
- potency estimated from few doses (STK3; compound concentrations:100 nM and 1000 nM (sheet 'Lestaurtinib' of Supplementary Table 1),run:Lestaurtinib_02422_R1,Plate:MR006): 51.1 nM
- potency estimated from few doses (STK3; compound concentrations:100 nM and 1000 nM (sheet 'Lestaurtinib' of Supplementary Table 1),run:Lestaurtinib_02422_R2,Plate:MR006): 62.7 nM
- potency estimated from few doses (STK3; compound concentrations:100 nM and 1000 nM (sheet 'Lestaurtinib' of Supplementary Table 1),run:Lestaurtinib_02437_R1,Plate:MR007): 38.1 nM
- potency estimated from few doses (STK3; compound concentrations:100 nM and 1000 nM (sheet 'Lestaurtinib' of Supplementary Table 1),run:Lestaurtinib_02437_R2,Plate:MR007): 50.7 nM
- potency estimated from few doses (STK3; compound concentrations:100 nM and 1000 nM (sheet 'Lestaurtinib' of Supplementary Table 1),run:Lestaurtinib_02438_R1,Plate:MR008): 29.8 nM
- potency estimated from few doses (STK3; compound concentrations:100 nM and 1000 nM (sheet 'Lestaurtinib' of Supplementary Table 1),run:Lestaurtinib_02443_R1,Plate:MR009): 41.6 nM
- potency estimated from few doses (STK3; compound concentrations:100 nM and 1000 nM (sheet 'Lestaurtinib' of Supplementary Table 1),run:Lestaurtinib_02443_R2,Plate:MR009): 39.1 nM
- potency estimated from few doses (STK3; compound concentrations:100 nM and 1000 nM (sheet 'Lestaurtinib' of Supplementary Table 1),run:Lestaurtinib_02473_R1,Plate:MR010): 47.3 nM
- potency estimated from few doses (STK3; compound concentrations:100 nM and 1000 nM (sheet 'Lestaurtinib' of Supplementary Table 1),run:Lestaurtinib_02473_R2,Plate:MR010): 42.2 nM
- potency estimated from few doses (STK3; compound concentrations:100 nM and 1000 nM (sheet 'Lestaurtinib' of Supplementary Table 1),run:Lestaurtinib_02482_R1,Plate:MR011): 27.1 nM
- potency estimated from few doses (STK3; compound concentrations:100 nM and 1000 nM (sheet 'Lestaurtinib' of Supplementary Table 1),run:Lestaurtinib_02482_R2,Plate:MR011): 44.7 nM

Source: article PMC11062922 (Nature Chemical Biology, 2023)
